IDE exosite FP = insulin-degrading enzyme (human) exo-site inhibition. P14735. z-score at 20 µM. 6.3% of 17,000 active. purified IDE, FL-6b probe fluorescence polarization; stronger effect = lower value. AID 1259349;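 active = z-score of -3 or lower, meaning strong loss of probe binding signal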;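 also: His-tagged human IDE residues 42-1019 made in E. coli with 30 nM FL-6b probe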
Target sequence (P14735 42-1019 limits assumed): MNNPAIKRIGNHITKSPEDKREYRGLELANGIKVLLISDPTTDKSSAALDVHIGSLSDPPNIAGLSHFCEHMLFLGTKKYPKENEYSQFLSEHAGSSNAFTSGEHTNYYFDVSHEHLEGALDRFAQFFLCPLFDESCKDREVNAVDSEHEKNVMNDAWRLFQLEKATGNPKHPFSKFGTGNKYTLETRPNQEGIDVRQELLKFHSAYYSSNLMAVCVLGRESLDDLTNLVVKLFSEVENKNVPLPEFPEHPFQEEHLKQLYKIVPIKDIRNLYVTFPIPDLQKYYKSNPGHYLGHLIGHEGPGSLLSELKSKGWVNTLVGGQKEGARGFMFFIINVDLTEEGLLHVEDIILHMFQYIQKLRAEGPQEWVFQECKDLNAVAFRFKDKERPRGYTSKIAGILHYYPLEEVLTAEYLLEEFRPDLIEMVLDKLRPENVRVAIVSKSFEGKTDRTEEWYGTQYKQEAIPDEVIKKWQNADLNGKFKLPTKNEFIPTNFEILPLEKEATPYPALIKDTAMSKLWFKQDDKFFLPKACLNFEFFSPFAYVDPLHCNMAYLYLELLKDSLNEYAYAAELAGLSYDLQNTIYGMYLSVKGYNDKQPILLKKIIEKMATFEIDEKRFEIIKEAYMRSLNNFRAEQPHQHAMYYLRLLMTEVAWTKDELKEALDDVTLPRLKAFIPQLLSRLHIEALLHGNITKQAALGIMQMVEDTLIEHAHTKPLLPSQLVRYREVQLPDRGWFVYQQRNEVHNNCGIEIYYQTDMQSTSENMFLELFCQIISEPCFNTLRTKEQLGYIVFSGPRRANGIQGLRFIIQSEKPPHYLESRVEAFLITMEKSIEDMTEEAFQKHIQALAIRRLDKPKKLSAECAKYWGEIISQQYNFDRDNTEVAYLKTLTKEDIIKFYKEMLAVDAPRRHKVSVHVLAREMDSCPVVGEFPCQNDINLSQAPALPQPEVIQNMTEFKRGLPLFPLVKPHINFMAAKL
Starred values were filed as active, the others as inactive; ! = a repeat was not active. The full list was thinned out, with hits kept by preference.

SMILES	IDE exosite FP
COc1ccccc1C#Cc1ccc([C@H]2[C@H](CO)N3CCCCN(S(C)(=O)=O)C[C@@H]23)cc1	-8.08*
Cc1cccc(S(=O)(=O)N2CCCCN3[C@H](C2)[C@H](c2ccc(C#C[C@H](C)O)cc2)[C@@H]3CO)c1	2.03
COc1ccccc1NC(=O)N1CCCCN2[C@@H](CO)[C@H](c3ccc(-c4cccc(F)c4)cc3)[C@@H]2C1	3.12
O=C(C1CCCCC1)N1CC(=O)N2[C@@H](CO)[C@@H](c3ccc(-c4cccnc4)cc3)[C@@H]2C1	-0.388
COc1cccc(CN2C[C@@H]3N[C@H](C2)C3c2ccc(-c3ccccc3C)cc2)c1 (stereo partly drawn)	-3.97*!
Fc1ccc(F)c(CN2[C@@H]3CNC[C@H]2C3c2ccc(-c3ccncc3)cc2)c1 (stereo partly drawn)	0.168
CC(C)C#Cc1ccc([C@H]2[C@H]3CN(S(=O)(=O)Cc4ccccc4)CCCCN3[C@H]2CO)cc1	4.47
O=C(C1CC1)N1CC(=O)N2[C@H](CO)[C@H](c3ccc(-c4ccccc4F)cc3)[C@@H]2C1	1.2
CS(=O)(=O)N1CC(=O)N2[C@@H](CO)[C@H](c3ccc(C#Cc4ccc(F)cc4)cc3)[C@@H]2C1	0.168
N#C[C@@H]1[C@H](c2ccc(C3=CCCC3)cc2)[C@@H](CO)N1c1nc(-c2ccccc2)cs1	0.183
Cn1cnc(S(=O)(=O)N2CCCCN3[C@H](CO)[C@H](c4ccc(-c5ccccc5)cc4)[C@@H]3C2)c1	1.95
COc1ccccc1-c1ccc([C@H]2[C@H](CO)N3CCCCN(C(=O)c4ccncc4)C[C@@H]23)cc1	-2.51
N#C[C@H]1[C@H](c2ccc(C#Cc3ccccc3F)cc2)[C@@H](CO)N1C(=O)C1CCOCC1	-5.92*
O=C1CNC[C@H]2[C@@H](c3ccc(C#CC4CCCC4)cc3)[C@@H](CO)N12	4.59
OC[C@@H]1[C@H](c2ccc(-c3ccccc3)cc2)[C@@H]2CN(CCC(F)(F)F)CCCCN12	3.5
CCCC(=O)N1CC2(C1)CN(CC1CC1)[C@@H](CO)c1[nH]c3cc(OC)ccc3c12	-1.28
O=C(C1CCCCC1)N1CC(=O)N2[C@@H](CO)[C@H](c3ccc(-c4ccccc4F)cc3)[C@@H]2C1	-1.21
O=C(C1CCC1)N1CC(=O)N2[C@@H](CO)[C@H](c3ccc(C#Cc4cccc(F)c4)cc3)[C@@H]2C1	-3.37*
COCC(=O)N1[C@H](C#N)[C@@H](c2ccccc2-c2ccccc2F)[C@H]1CO	-0.079
O=C(Nc1ccccc1)N1CCCCN2[C@@H](CO)[C@H](c3ccc(C#Cc4cccnc4)cc3)[C@@H]2C1	-5.33*
CCC(=O)N1CC(=O)N2[C@H](C1)[C@H](c1ccc(-c3ccc(C(=O)N(C)C)cc3)cc1)[C@@H]2CO	-0.39
CCC(=O)N1CC(=O)N2[C@H](CO)[C@@H](c3ccc(-c4ccc(C#N)cc4)cc3)[C@@H]2C1	-0.885
Cc1cccc(S(=O)(=O)N2CCCCN3[C@H](CO)[C@H](c4ccc(-c5ccncc5)cc4)[C@H]3C2)c1	1.51
CC(C)CC#Cc1ccc([C@H]2[C@H](CO)N3C(=O)CN(C(=O)NC4CCCCC4)C[C@@H]23)cc1	0.265
O=C(CN1CCOCC1)NC[C@@H]1[C@@H](c2ccccc2)[C@@H](CO)N1CC1CC1	1.95
SMILES	IDE exosite FP
Cc1ccc(-c2ccc([C@@H]3[C@H]4CN(C(=O)c5ccc(F)cc5)CCCCN4[C@H]3CO)cc2)cc1	0.331
COc1cccc(NC(=O)Nc2ccc3c(c2)C(=O)N(C)C[C@@H](OC)[C@H](C)CN[C@H](C)CO3)c1	0.554
CO[C@H]1CN(C)C(=O)c2cc(NC(=O)c3ccc(Oc4ccccc4)cc3)ccc2OC[C@H](C)NC[C@@H]1C	-1.27
COc1ccc2c3c([nH]c2c1)[C@H](CO)N(C(=O)CC1CC1)CC31CN(Cc2cccnc2)C1	0.209
O=S(=O)(Cc1ccccc1)N1CCCCN2[C@H](CO)[C@H](c3ccc(-c4ccccc4)cc3)[C@@H]2C1	1.42
CCCC(=O)Nc1ccc2c(c1)OC[C@H](C)NC[C@H](C)[C@@H](OC)CN(C)C2=O	-0.0435
Cc1cccc(-c2ccc([C@H]3[C@@H](CO)N4C(=O)CN(C(=O)Cc5ccccn5)C[C@@H]34)cc2)c1	-10.6*
C/C=C/c1ccc([C@H]2[C@@H](CO)N(C(=O)Cc3ccccn3)[C@H]2C#N)cc1	0.458
O=C(C[C@@H]1C[C@@H]2c3cc(NS(=O)(=O)c4ccc(F)cc4)ccc3O[C@@H]2[C@H](CO)O1)NCCN1CCCCC1	1.75
CCN(C[C@H]1N[C@@H](CO)[C@H]1c1ccccc1)C(=O)c1ccccc1	1.15
COc1cccc(-c2ccc([C@@H]3[C@@H](CO)N4C(=O)CN(C(=O)c5cccnc5)C[C@@H]34)cc2)c1	-3.73*
Cc1cccc(-c2ccc([C@@H]3[C@@H](CO)N4CCCCN(C(=O)c5ccncc5)C[C@@H]34)cc2)c1	-3.14*
Cn1cnc(S(=O)(=O)N2CC[C@@H]3[C@H]2c2cc(C4=CCCCC4)ccc2N[C@@H]3CO)c1	0.276
N#C[C@@H]1[C@H](c2ccccc2)[C@@H](CO)N1C(=O)Nc1cccc(F)c1	-0.629
